Consider eight compounds from PubChem BioAssay (Tox21).

Several values for one entry are separate records, joined by “and”; a condition that tells them apart may be missing. Equal values may be shown once. Inconclusive results are not listed. Some compounds were tested as several samples or in several runs, with calls that do not always agree. Activity calls are given as the source filed them. Unless noted, calls come from the whole dose curve; as a rule, active = well fitted curve in the direction sought with a large enough effect in the repeat runs; inconclusive = weak or mixed curves; inactive = no such curve, though single readings can be large; an effect the other way counts as inactive or inconclusive.

Test [1] can be described thus: qHTS assay to test for compound auto fluorescence at 535 nm (green) in HEK293 cells (AID 720680). (qHTS replaces the single test concentration by a dilution series.)
Test [2] is described as follows: qHTS assay to test for compound auto fluorescence at 460 nm (blue) in HEK293 cell free culture (AID 720681). Summed up:
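Blue fluorescence (Ex 405/Em 460 nm, triamterene-equivalent) was read immediately after pin transfer of compound or DMSO into medium (DMEM, 10% FBS) without cells.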

The nature of test [3]: qHTS assay to test for compound auto fluorescence at 535 nm (green) in HEK293 cell free culture (AID 720682). Summed up: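 Cell-free medium (DMEM, 10% FBS) receives compound or DMSO by pintool. Plate read directly at Ex 485/Em 535 nm. Signal converted to fluorescein equivalency.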
Test [4] is described as follows: qHTS assay to test for compound auto fluorescence at 590 nm (red) in HEK293 cell free culture (AID 720683). Summed up:
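Red-channel autofluorescence of compounds in culture medium (DMEM, 10% FBS), no cells, measured at 540/590 nm. Rose Bengal sodium is the reference fluorophore for equivalence.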

The nature of test [5]: qHTS assay to test for compound auto fluorescence at 590 nm (red) in HepG2 cell free culture (AID 720684). Summed up:
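No cells present: MEM + 10% FBS only. Compound pinned in, red label read (540/590 nm). Activity = fluorescence equivalent to Rose Bengal sodium.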

A short description of test [6]: qHTS assay to test for compound auto fluorescence at 460 nm (blue) in HepG2 cell free culture (AID 720685). Summed up:
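Cell-free plates of MEM plus 10% FBS received 23 nL compound or DMSO vehicle; blue-channel (405/460 nm) intensity scored against triamterene as reference fluorophore.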

A short description of test [7]: qHTS assay to test for compound auto fluorescence at 535 nm (green) in HepG2 cell free culture (AID 720686).
The nature of test [8]: qHTS assay to test for compound auto fluorescence at 460 nm (blue) in HepG2 cells (AID 720687). Summed up:
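Blue-channel autofluorescence (Ex/Em 405/460 nm, triamterene-equivalent) was measured after 1 hr compound exposure at 37 C, 5% CO2. Cells were HepG2, plated overnight at 37 C in MEM plus 10% FBS.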

Test [9] in a line: qHTS assay to identify small molecule antagonists of the glucocorticoid receptor (GR) signaling pathway - cell viability counter screen (AID 720693). Note: nearly all actives have a fitted effect of over 55% in size.
Test [10] can be described thus: qHTS assay for identifying genotoxic compounds that show differential cytotoxicity against isogenic chicken DT40 cell lines with known DNA damage response pathways - wild type cell line (AID 743012). Note: nearly all actives have a fitted effect of over 60% in size. Note: potency is the fitted concentration of half-maximal effect. Summed up:
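Endpoint: CellTiter-Glo luminescence, 30 min RT. Cells: wild type DT40, 300/well. Exposure: compounds in DMSO, 40 h, 37 C/5% CO2, after ~0.5 h pre-incubation.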

Test [11] can be described thus: qHTS assay for identifying genotoxic compounds that show differential cytotoxicity against isogenic chicken DT40 cell lines with known DNA damage response pathways - Rev3 mutant cell line (AID 743014). Note: nearly all actives have a fitted effect of over 55% in size. Note: potency is the fitted concentration of half-maximal effect.
The nature of test [12]: qHTS assay for identifying genotoxic compounds that show differential cytotoxicity against isogenic chicken DT40 cell lines with known DNA damage response pathways - Rad54/Ku70 mutant cell line (AID 743015). Note: nearly all actives have a fitted effect of over 60% in size. Note: potency is the fitted concentration of half-maximal effect.
Test [13] in a line: qHTS assay to identify small molecule antagonists of the androgen receptor (AR) signaling pathway - cell viability counter screen (AID 743033; note: nearly all actives have a fitted effect of over 45% in size).
The nature of test [14]: qHTS assay to identify small molecule antagonists of the androgen receptor (AR) signaling pathway using the MDA cell line - cell viability counter screen (AID 743041; note: nearly all actives have a fitted effect of over 45% in size; note: potency is the fitted concentration of half-maximal effect). Summed up: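 Using the breast carcinoma line MDA-kb2 AR-luc, test chemicals were co-incubated with R1881 for 16 h; CellTiter-Fluor reagent, added at 15.5 h, provided a fluorescence measure of live cells.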

Test [15] deals with Glucocorticoid receptor (Homo sapiens) (UniProt P04150). The test is described as follows: qHTS assay to identify small molecule agonists of the glucocorticoid receptor (GR) signaling pathway (AID 720691; active = well fitted activation curve with a large enough effect in the signal ratio in the repeat runs, not every such curve was filed as active; the % refers to the signal ratio). Summed up:
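Measures GR pathway activation through a GRE-beta-lactamase reporter stably integrated in HeLa cells, with 18 h compound treatment at 37 C and fluorescence detection using a FRET substrate.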

Test [16] concerns the target Androgen receptor (Homo sapiens) (UniProt P10275). As to the kind of experiment: qHTS assay to identify small molecule antagonists of the androgen receptor (AR) signaling pathway (AID 743035; active = well fitted inhibition curve with a large enough effect in the signal ratio in the repeat runs, not every such curve was filed as active; the % refers to the signal ratio; note: potency is the fitted concentration of half-maximal effect). Summed up: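 R1881 agonist challenge of a HEK293 UAS-beta-lactamase AR reporter line in the presence of compound (16 h, 37C); signal taken as FRET fluorescence after 2 h with LiveBLAzer B/G substrate at room temperature.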

For test [17] the target is unchanged. The test is described as follows: qHTS assay to identify small molecule agonists of the androgen receptor (AR) signaling pathway using the MDA cell line (AID 743040; note: nearly all actives have a fitted effect of over 20% in size). Summed up: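 Stable MMTV-luciferase reporter in MDA-kb2 cells; note the promoter carries GR as well as AR response elements. 16 h compound treatment, 37C, 0% CO2; ONE-Glo luminescence endpoint.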

The target is the same in test [18]. As to the kind of experiment: qHTS assay to identify small molecule antagonists of the androgen receptor (AR) signaling pathway using the MDA cell line (AID 743042; note: nearly all actives have a fitted effect of over 55% in size). Summed up: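 Antagonist mode: compounds plus R1881 agonist added to MDA-kb2 AR-luc cells, incubated 16 h at 37C. Luciferase reporter luminescence quantified, with multiplexed CellTiter-Fluor readout for cell viability.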

The target is the same in test [19]. As to the kind of experiment: qHTS assay to identify small molecule agonists of the androgen receptor (AR) signaling pathway (AID 743036; active = well fitted activation curve with a large enough effect in the signal ratio in the repeat runs, with a control signal flat, not every such curve was filed as active; the % refers to the signal ratio). Summed up: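 AR-bla HEK293 cells, 2,000/well; 4 h preincubation 37C/5% CO2; compound (DMSO) 16 h at 37C; LiveBLAzer B/G FRET substrate 2 h RT; fluorescence intensity read-out.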

Chain of Glucocorticoid receptor (Homo sapiens) (P04150 whole entry, looked up): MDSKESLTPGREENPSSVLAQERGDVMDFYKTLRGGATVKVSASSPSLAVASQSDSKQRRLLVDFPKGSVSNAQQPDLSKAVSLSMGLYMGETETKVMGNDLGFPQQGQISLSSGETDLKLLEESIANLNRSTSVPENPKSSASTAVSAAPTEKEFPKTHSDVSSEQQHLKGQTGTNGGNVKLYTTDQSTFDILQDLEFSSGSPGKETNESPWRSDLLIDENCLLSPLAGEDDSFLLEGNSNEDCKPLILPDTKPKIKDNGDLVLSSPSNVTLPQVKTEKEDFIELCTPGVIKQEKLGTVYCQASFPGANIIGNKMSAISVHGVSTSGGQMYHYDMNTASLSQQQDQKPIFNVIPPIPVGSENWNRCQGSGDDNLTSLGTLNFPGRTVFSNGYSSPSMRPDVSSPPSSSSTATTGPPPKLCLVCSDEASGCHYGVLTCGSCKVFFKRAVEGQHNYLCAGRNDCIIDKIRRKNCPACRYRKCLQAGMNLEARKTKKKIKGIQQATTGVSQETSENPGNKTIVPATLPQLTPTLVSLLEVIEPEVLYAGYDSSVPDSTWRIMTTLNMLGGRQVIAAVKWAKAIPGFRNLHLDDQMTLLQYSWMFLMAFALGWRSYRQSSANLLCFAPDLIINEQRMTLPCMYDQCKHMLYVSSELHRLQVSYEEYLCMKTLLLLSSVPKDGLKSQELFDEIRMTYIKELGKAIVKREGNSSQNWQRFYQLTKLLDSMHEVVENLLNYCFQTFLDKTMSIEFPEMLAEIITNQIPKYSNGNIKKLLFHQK
Chain of Androgen receptor (Homo sapiens) (P10275 whole entry, looked up): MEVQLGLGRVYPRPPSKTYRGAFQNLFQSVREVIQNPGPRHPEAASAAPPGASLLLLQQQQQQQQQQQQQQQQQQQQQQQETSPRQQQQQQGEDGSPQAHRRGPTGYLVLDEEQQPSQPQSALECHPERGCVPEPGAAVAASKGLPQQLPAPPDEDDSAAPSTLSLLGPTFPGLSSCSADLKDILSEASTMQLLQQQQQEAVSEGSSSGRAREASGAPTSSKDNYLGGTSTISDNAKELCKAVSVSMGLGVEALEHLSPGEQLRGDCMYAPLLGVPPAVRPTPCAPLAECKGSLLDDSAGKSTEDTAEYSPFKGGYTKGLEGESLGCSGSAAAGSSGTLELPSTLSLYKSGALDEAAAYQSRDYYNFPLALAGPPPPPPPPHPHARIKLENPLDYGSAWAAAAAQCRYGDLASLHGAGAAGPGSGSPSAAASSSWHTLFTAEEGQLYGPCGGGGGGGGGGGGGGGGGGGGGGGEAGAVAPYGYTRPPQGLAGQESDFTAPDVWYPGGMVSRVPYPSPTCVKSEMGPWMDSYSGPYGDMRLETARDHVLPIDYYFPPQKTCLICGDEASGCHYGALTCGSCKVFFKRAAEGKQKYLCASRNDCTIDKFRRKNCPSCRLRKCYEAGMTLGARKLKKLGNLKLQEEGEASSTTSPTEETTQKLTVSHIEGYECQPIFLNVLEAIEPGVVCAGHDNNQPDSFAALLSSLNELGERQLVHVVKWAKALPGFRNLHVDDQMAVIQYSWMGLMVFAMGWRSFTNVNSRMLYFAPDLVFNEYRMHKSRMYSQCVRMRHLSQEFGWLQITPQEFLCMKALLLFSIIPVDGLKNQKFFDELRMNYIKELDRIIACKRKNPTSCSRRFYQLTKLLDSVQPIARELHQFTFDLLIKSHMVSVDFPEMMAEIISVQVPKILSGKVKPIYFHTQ

For the compound `CN1CCC[C@@H]1CCO[C@](C)(c1ccccc1)c1ccc(Cl)cc1`, the Potency result in [1], in [2], in [3], in test [4], in test [5] and in [6] was “inactive” each time. In addition, the Potency result in test [7], in test [8], in test [9], in [13] and in test [14] was “inactive” throughout. Further, the Potency in test [10] was 9.44 µM (active); in test [11] it was 10.6 µM (active); in test [12], 21.1 µM (active).

Consider `c1cnccn1`, for which the Potency entry in [1], in test [2], in test [3], in [4], in test [5] and in [6] was “inactive” in each case. For the same compound, the Potency entry in test [7], in test [8], in test [9], in test [10], in test [11] and in [12] was “inactive” throughout. Also, the Potency entry in [13] and in test [14] was “inactive” in each case.

In the case of `COc1c(C)c2c(c(O)c1C/C=C(\C)CCC(=O)OCCN1CCOCC1)C(=O)OC2`, the Potency entry in [1], in [2], in test [3], in test [4], in test [5] and in test [6] was “inactive” in each case. The Potency result in test [7], in test [8], in [15], in test [9], in [14] and in test [18] was “inactive” in each case. Besides, the Potency was 0.422 µM (active) in test [11], 0.422 µM (active) in test [12] and 0.674 µM (active) in [16]. In addition, the outcome in test [17] was inactive.

Take `CC[N+](CC)(CC)CCOC(=O)C(C1CCCC1)C1CCCC1`: the Potency entry in [1], in [2], in test [3], in test [4], in test [5] and in test [6] was “inactive” throughout. Further, the Potency entry in [7], in [8], in test [9] and in [13] was “inactive” in each case. In addition, the Potency is 5.31 µM (active) in test [10], 11.9 µM (active) in test [11] and 8.41 µM (active) in test [12].

Consider `Cc1ccc(N/N=c2\c(=O)cc/c(=N\Nc3ccc(S(=O)(=O)O)cc3)c2=O)c(C)c1`, for which the Potency entry in [1], in test [2], in [3], in test [4], in test [5] and in [6] was “inactive” in each case. In addition, the Potency entry in test [7], in test [8], in test [9], in test [10], in [12] and in [13] was “inactive” in each case. Also, in test [14], the Potency is 27.3 µM (active).

`C#CC1(O)CC[C@H]2[C@@H]3CCC4=CCCC[C@@H]4[C@H]3CC[C@@]21C` (stereo not given in full): the Potency result in [1], in [2], in test [3], in test [4], in test [5] and in [6] was “inactive” throughout. Further, the Potency result in [7], in test [8], in test [15], in test [9], in test [13] and in test [14] was “inactive” each time. For the same compound, the Potency in test [10] is 11.4 µM (active) and 13.7 µM (active); in test [12], 11.4 µM (active) and 15.4 µM (active).

Turning to `O=C(O)Cc1ccccc1Nc1c(Cl)cccc1Cl`, the Potency entry in test [1], in test [2], in test [3], in test [4], in test [5] and in [6] was “inactive” each time. The Potency entry in [7], in test [8], in test [9], in test [10], in test [13] and in test [16] was “inactive” each time. Further, the Potency entry in [19] and in test [18] was “inactive” each time. Also, the Potency result in [11] is “inactive and 61.1 µM (active)”. In addition, in test [17], the compound was called inactive.

For `C=C(CC)C(=O)c1ccc(OCC(=O)O)c(Cl)c1Cl`, the Potency result in test [1], in test [2], in test [3], in test [4], in test [5] and in test [6] was “inactive” in each case. Moreover, the Potency result in [7], in [8], in test [15], in test [9] and in test [13] was “inactive” throughout. The Potency in [10] was 18.8 µM (active) and 43 µM (active); in test [11], 26.6 µM (active) and 48.2 µM (active); in test [12], 29.8 µM (active) and 48.2 µM (active); in test [14], 54.1 µM (active).
